The results in this text go back to the supplement of paper PMC12645437, “Orthogonal IMiD-Degron Pairs Induce Selective Protein Degradation in Cells” (ACS Chemical Biology, 2025).

Whole data set: some 8,300 sequences, median “log2 fold change of degron read counts, EGFP-low vs EGFP+ sorted cells (limma voom), compound-induced degradation” near -1.1, cut for the highest 2% near 3.2. The sample holds the highest values, similar sequences and a random draw of the others, so the mix is not that of the screen.

The test concerns the target T1, CRBN, Q96SW2.
T1 chain: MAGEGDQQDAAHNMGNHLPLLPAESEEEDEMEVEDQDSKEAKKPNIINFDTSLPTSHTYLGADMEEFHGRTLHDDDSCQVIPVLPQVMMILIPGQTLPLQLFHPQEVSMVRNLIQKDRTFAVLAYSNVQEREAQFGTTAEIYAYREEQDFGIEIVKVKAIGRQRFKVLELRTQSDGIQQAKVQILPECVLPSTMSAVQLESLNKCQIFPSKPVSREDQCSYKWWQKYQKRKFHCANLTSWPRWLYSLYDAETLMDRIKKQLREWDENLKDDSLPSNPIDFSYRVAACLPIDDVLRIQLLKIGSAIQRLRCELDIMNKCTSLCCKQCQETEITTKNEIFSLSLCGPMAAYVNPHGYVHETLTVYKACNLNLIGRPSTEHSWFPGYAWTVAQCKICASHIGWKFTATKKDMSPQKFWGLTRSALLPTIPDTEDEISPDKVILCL
The experiment in a line: log2 fold change of degron read counts, EGFP-low vs EGFP+ sorted cells (limma voom), compound-induced degradation; higher = more compound-induced degradation of the degron-EGFP fusion; degrons are variants of IKZF1/3 zinc finger 2; compound dose not given here. The note with it: Jurkat, 18 h.

The mark [1] stands for this setting: compound: compound 19 (5-tert-butyl-thalidomide).
Where [2] appears, read: compound: compound 22 (5-morpholino-thalidomide).
[3] abbreviates: compound: compound 33 (diphenyl IMiD analogue).
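Note: pooled lentiviral library of zinc finger degron-EGFP fusions in mCherry-positive Jurkat cells, FACS-sorted after compound exposure, with degron abundance counted by next-generation sequencing.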

Regarding FQCEQCGAWFTQKGNLLRHIKL [46F_47Q_49E_50Q_52G_53A_54W_55F_67L_, Q9UKT9], the “log2 fold change of degron read counts” value was -2.85 under setting [1], -2.85 under setting [2], -1.86 under setting [3] and -0.183 (compound: thalidomide).
Take FRCDICGAHFTQKGNLLRHIKL [46F_47R_49D_50I_52G_53A_54H_55F_67L_, Q9UKT9]: the “log2 fold change of degron read counts” value was -1.41 under setting [1], -1.53 under setting [2], 0.162 under setting [3] and -1.18 (compound: thalidomide).
Consider FACDVCGACFTQKGNLLRHIKL [46F_47A_49D_50V_52G_53A_54C_55F_67L_, Q9UKT9], for which the “log2 fold change of degron read counts” value reads like this: under setting [1], 1.83; under setting [2], -0.406; under setting [3], -0.331; (compound: thalidomide) -2.56.
The corresponding values for FKCNVCGANFTQKGNLLRHIKL [46F_47K_49N_50V_52G_53A_54N_55F_67L_, Q9UKT9] are -2.45, -2.95, -3.12 and -2.19.
For FICNICGAYFTQKGNLLRHIKL [46F_47I_49N_50I_52G_53A_54Y_55F_67L_, Q9UKT9], in that order: -1.5, 0.102, 1.22 and 0.967.
On to FLCNVCGALFTQKGNLLRHIKL [46F_47L_49N_50V_52G_53A_54L_55F_67L_, Q9UKT9], for which the “log2 fold change of degron read counts” value is -2.4 under setting [1], -1.93 under setting [2], -0.86 under setting [3] and -0.854 (compound: thalidomide).
For FCCEICGHNFTQKGNLLRHIKL [46F_47C_49E_50I_52G_53H_54N_55F_67L_, Q9UKT9], in that order: -3.4, -2.63, -3.12 and -2.76.
The corresponding values for FQCDQCGANFTQKGNLLRHIKL [46F_47Q_49D_50Q_52G_53A_54N_55F_67L_, Q9UKT9] are -2.74, -1.96, -2.34 and -0.263.
With FHCNICGAIFTQKGNLLRHIKL [46F_47H_49N_50I_52G_53A_54I_55F_67L_, Q9UKT9], the “log2 fold change of degron read counts” value by setting is: under setting [1], -0.569; under setting [2], 0.345; under setting [3], -0.0029; (compound: thalidomide) -0.75.
For FQCNICGAIFTQKGNLLRHIKL [46F_47Q_49N_50I_52G_53A_54I_55F_67L_, Q9UKT9], in that order: -0.972, 2.07, 2.21 and 3.81.
The corresponding values for FYCNICGAIFTQKGNLLRHIKL [46F_47Y_49N_50I_52G_53A_54I_55F_67L_, Q9UKT9] are 0.725, 1.63, 0.601 and -0.748.
Consider FTCPICGRYFTQKGNLLRHIKL [46F_47T_49P_50I_52G_53R_54Y_55F_67L_, Q9UKT9], for which the “log2 fold change of degron read counts” value reads like this: under setting [1], -0.651; under setting [2], -0.614; under setting [3], 0.487; (compound: thalidomide) 0.782.
LACNQCGFLCTQKGNLLRHIKL [46L_47A_49N_50Q_52G_53F_54L_55C_67L_, Q9UKT9]: the “log2 fold change of degron read counts” value was -1.52 under setting [1], -2.34 under setting [2], -2.08 under setting [3] and -1.99 (compound: thalidomide).
Consider LECEICGFKCTQKGNLLRHIKL [46L_47E_49E_50I_52G_53F_54K_55C_67L_, Q9UKT9], for which the “log2 fold change of degron read counts” value is, setting by setting: under setting [1], -0.0668; under setting [2], -1.67; under setting [3], -0.528; (compound: thalidomide) 2.53.
Turning to LWCEICGFKCTQKGNLLRHIKL [46L_47W_49E_50I_52G_53F_54K_55C_67L_, Q9UKT9], the “log2 fold change of degron read counts” value reads like this: under setting [1], 3.29; under setting [2], 3.25; under setting [3], 1.64; (compound: thalidomide) 1.24.
On to LACEICGFKCTQKGNLLRHIKL [46L_47A_49E_50I_52G_53F_54K_55C_67L_, Q9UKT9], for which the “log2 fold change of degron read counts” value under setting [1] came to 3.4, the “log2 fold change of degron read counts” value under setting [2] worked out at 1.5, the “log2 fold change of degron read counts” value under setting [3] is -1.07 and the “log2 fold change of degron read counts” value (compound: thalidomide) was 0.917.
For LQCEICGFKCTQKGNLLRHIKL [46L_47Q_49E_50I_52G_53F_54K_55C_67L_, Q9UKT9], in that order: 0.755, 1.87, 0.3 and 3.27.
For LYCEICGFKCTQKGNLLRHIKL [46L_47Y_49E_50I_52G_53F_54K_55C_67L_, Q9UKT9], in that order: 3.6, 3.16, 1.42 and 1.42.
Regarding LSCEICGFKCTQKGNLLRHIKL [46L_47S_49E_50I_52G_53F_54K_55C_67L_, Q9UKT9], the “log2 fold change of degron read counts” value by setting is: under setting [1], 2.27; under setting [2], 1.7; under setting [3], -0.728; (compound: thalidomide) 1.09.
The corresponding values for LDCEICGFKCTQKGNLLRHIKL [46L_47D_49E_50I_52G_53F_54K_55C_67L_, Q9UKT9] are -0.859, -1.7, -1.79 and -0.369.
The corresponding values for LLCEICGFKCTQKGNLLRHIKL [46L_47L_49E_50I_52G_53F_54K_55C_67L_, Q9UKT9] are 0.0968, -1.51, -0.463 and 1.96.
Take LICEICGFKCTQKGNLLRHIKL [46L_47I_49E_50I_52G_53F_54K_55C_67L_, Q9UKT9]: the “log2 fold change of degron read counts” value amounted to 0.236 under setting [1], 1.62 under setting [2], 0.617 under setting [3] and 2.72 (compound: thalidomide).
For LCCEICGFKCTQKGNLLRHIKL [46L_47C_49E_50I_52G_53F_54K_55C_67L_, Q9UKT9], in that order: 2, 1.83, -0.183 and 2.48.
In the case of LTCEICGFKCTQKGNLLRHIKL [46L_47T_49E_50I_52G_53F_54K_55C_67L_, Q9UKT9], the “log2 fold change of degron read counts” value runs as follows: under setting [1], 0.899; under setting [2], 1.56; under setting [3], -0.216; (compound: thalidomide) 2.39.
Consider LFCEICGFKCTQKGNLLRHIKL [46L_47F_49E_50I_52G_53F_54K_55C_67L_, Q9UKT9], for which the “log2 fold change of degron read counts” value is, setting by setting: under setting [1], 3.22; under setting [2], 3.15; under setting [3], 0.657; (compound: thalidomide) 1.64.
For FLCPVCGAHFTQKGNLLRHIKL [46F_47L_49P_50V_52G_53A_54H_55F_67L_, Q9UKT9], the “log2 fold change of degron read counts” value is -0.298 under setting [1], -0.793 under setting [2], 1.34 under setting [3] and 0.943 (compound: thalidomide).
As for LVCEICGFPCTQKGNLLRHIKL [46L_47V_49E_50I_52G_53F_54P_55C_67L_, Q9UKT9], the “log2 fold change of degron read counts” value runs as follows: under setting [1], -1.74; under setting [2], -0.966; under setting [3], -1.5; (compound: thalidomide) -0.424.
For FVCPICGRIFTQKGNLLRHIKL [46F_47V_49P_50I_52G_53R_54I_55F_67L_, Q9UKT9], in that order: -1.17, -0.629, 1.04 and 1.32.
